Data: PubChem BioAssay (NCATS)
Records with an inconclusive call do not appear. The source made the active and inactive calls. Calls come from the whole dose curve; as a rule, active = well fitted cell-killing curve with a large enough effect; inconclusive = small, poorly fitted or top-dose-only effect, or effect the other way; inactive = flat fitted curve, though single readings scatter.

Assay: MultiTox-Fluor Cytotoxicity Assay - LYMP1-001 - Dead Cells (AID 946)
Conditions: LYMP1-001 lymphoblastoid cells, dead-cell protease fluorescence; series mostly up to 92.2 µM
Excerpt: NIH Chemical Genomics Center [NCGC]
NIH Molecular Libraries Screening Centers Network [MLSCN]
National Institutes of Environmental Health Sciences [NIEHS]
National Toxicology Program [NTP]
We have developed a 1536-well cell-based assay for quantitative high throughput screening (qHTS) against a number of cell lines to determine in vitro cytotoxicity of small molecules. This particular assay uses a human lymphoblastoid cell line (LYMP1-001) purchased from Coriell Institute for Medical Research.
NCGC Assay Protocol Summary:
The MultiTox-Fluor Cytotoxicity Assay (Promega) is a homogeneous method to simultaneously measure the relative number of live and dead cells in culture by detecting changes in cell membrane integrity. There are two fluorogenic peptide substrates in the assay reagent. Viable cells are determined when the cell-permeant substrate (GF-AFC) enters the cell and is cleaved by protease from live cells resulting in liberated fluorophore. This live-cell protease activity restricted to viable cells is proportional to cell number. The dead cells are determined by using fluorogenic cell-impermeant peptide substrate (bis-AAF-R110) which cleaved by dead cell proteases leaking from damaged cell membrane.
Using the MultiTox-Fluor Cytotoxicity Assay, the relative number of dead cells was measured in the lymphoblastoid cell line with complete culture medium following compound treatment for 16 hours. The assay was performed in opaque black Kalypsys 1536-well plates. In the screen, tetraoctylammonium bromide was used as positive control. Library compounds were measured for their ability to cause acute toxicity in the cell line, as reflected by an increase in dead cell protease activity, in a concentration-dependent manner. Data were normalized to the controls for basal activity (DMSO only) and 100% stimulation (15 uM tetraoctylammonium bromide). AC50 values were determined from concentration-response data modeled with the standard Hill equation.
qHTS protocol for MultiTox-Fluor Cytotoxicity assay
[Step] [Parameter] [Value] [Description]
1. Reagent; 5 uL; 2500 lymphoblastoid cells/well
2. Time; 5 hr; 37 C incubation
4. Controls; 23 nL; Tetraoctylammonium bromide 6.4pM to 92 uM
5. Time; 16 hr; 37 C incubation
6. Reagent; 5 uL; MuliTox-Fluor Assay reagent
7. Time; 60 min; Room Temperature
8. Detection; dead-cell fluorescence (Ex/Em=485/520); EnVision plate reader
Keywords: cytotoxicity, lymphoblastoid cell line, fluorescence, NTPHTS, NTPHTS_NCGC, NIEHS, EPA, DSSTox, MLSMR, MLSCN, NIH Roadmap, qHTS, NCGC
In the case of Cc1ccc(C)c([N+](=O)[O-])c1, the outcome is reported as “inactive”. With NC(=O)CCCCC(N)=O the outcome was “inactive”. With N#CC1(O)CCCCC1 the outcome was “inactive”. In the case of O=C1CCC(=O)O1, the outcome is reported as “inactive”. With CNc1ccccc1 the outcome was “inactive”. With CC(=O)c1nccs1 the outcome was “inactive”. For Cc1c(N)cccc1[N+](=O)[O-], the outcome was “inactive”. For CC(=O)C1(C)CC2=C(CCCC2(C)C)CC1C (stereo not given), the outcome was “inactive”. For CC(C)=CCl, the outcome was “inactive”. In the case of OCCO, the outcome is reported as “inactive”. For CNC(=O)c1ccccc1, the outcome was “inactive”. In the case of COc1ccc(N)c(OC)c1, the outcome is reported as “inactive”. With OC/C(Br)=C(\Br)CO the outcome was “inactive”. With Cc1cccc2sc(N)nc12 the outcome was “inactive”. For CC(C)C=O, the outcome was “inactive”. With CC(C)N(C)C the outcome was “inactive”. With CCCCCCC=O the outcome was “inactive”. For Clc1ccccn1, the outcome was “inactive”. In the case of C[C@@H]1CC2(OC[C@]3(C)O[C@H]23)O[C@H]2C[C@@]3(C)[C@@H]4CC[C@H]5C(C)(C)C(O[C@@H]6OC[C@@H](O)[C@H](O)[C@H]6O)CC[C@@]56C[C@@]46CC[C@]3(C)[C@@H]12 (stereo not given in full), the outcome is reported as “inactive”. In the case of CCC(C)=O, the outcome is reported as “inactive”. For Cc1ccc(Br)cc1, the outcome was “inactive”. For CCOc1cccc(N)c1, the outcome was “inactive”. With Cc1cc(C)cc(N)c1 the outcome was “inactive”. With O=Cc1ccc(C(=O)O)cc1 the outcome was “inactive”. With CCCCC=O the outcome was “inactive”. For O=[N+]([O-])c1ccc(NCCO)c(OCCO)c1, the outcome was “inactive”. For C=CCCCCCCC=C, the outcome was “inactive”. With Nc1cccc(O)c1 the outcome was “inactive”. In the case of CCC(C)(C)OC, the outcome is reported as “inactive”. With Cc1ccccc1C(N)=O the outcome was “inactive”. With BrC(Br)C(Br)Br the outcome was “inactive”. With CCCCCCCN the outcome was “inactive”. In the case of Nc1ccccc1[N+](=O)[O-], the outcome is reported as “inactive”. With COc1cccc2sc(N)nc12 the outcome was “inactive”. With CCCCC(CC)C(=O)O (stereo not given) the outcome was “inactive”. In the case of C=CCCCC, the outcome is reported as “inactive”. For c1ccc(Oc2ccccc2)cc1, the outcome was “inactive”. With c1ccc2n[nH]nc2c1 the outcome was “inactive”. With O=[N+]([O-])c1cccc(Cl)c1 the outcome was “inactive”. With CCN(CC)c1cccc(O)c1 the outcome was “inactive”.
